From PubChem BioAssay
In the library only some 4.7% were active in any assay of this set; here they are far more common.
HepG2 viability: HepG2 cytotoxicity, counter-screen for TGF-b inhibitors; HepG2 CAGA-GFP viability, ATP luminescence, 18 h; 410,000 compounds, 0.76% hits; Potency, µM (titrated, usually from 46.1 µM), actives largely listed as cytotoxic; AID 588856
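HepG2 CAGA-GFP cells (1000/well, DMEM with 1% FBS) received compound, then TGF-beta at 500 pg/mL final, and were incubated 18 hours at 37 degrees C. Viability was read by CellTiter-Glo luminescence. Media-only wells were set as complete cell-killing and DMSO as no toxicity.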
ATXN viability: viability counter-screen for ATXN expression inhibitors; S2 cells (HEK-293 line with an ATXN2-luciferase reporter) viability, CellTiter-Fluor protease fluorescence, 24 h; Potency, µM (highest dose often 56.7 µM), usual class: cytotoxic; 400,000 compounds, 0.49% hits; note: nearly all actives have a fitted effect of over 40% in size
TGFb SMAD3 inh: TGF-b pathway inhibition | 410,000 compounds, 1.2% hits | Potency, µM (series often up to 46.1 µM), most hits filed as inhibitors | HepG2 CAGA-GFP TGF-b/SMAD3 reporter, GFP fluorescence, 18 h; TGF-beta stimulated, 500 pg/mL final | AID 588855; note: nearly all actives have a fitted effect of over 65% in size
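Read-out: total well GFP (ex488/em500-530) summed from mean per-cell fluorescence. Cells: HEPG2 CAGA-GFP, 1% FBS DMEM, 18 h at 37 degrees C with 500 pg/mL final TGF-beta. Unstimulated wells served as the full-inhibition control; stimulated DMSO wells = 0%.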
ATXN2 expr inh: inhibitors of ATXN2 expression. HEK-293 ATXN2-luciferase reporter, luminescence, 24 h. Potency, µM (series often up to 57 µM), actives largely listed as inhibitors. 360,000 compounds, 0.72% hits; note: nearly all actives have a fitted effect of over 55% in size
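qHTS (up to 57 uM final) was run with 24 h compound exposure of reporter cells at 37 °C. Each well was multiplexed: SteadyGlo luminescence measured ATXN2-luciferase expression after a fluorogenic Gly-Phe-AFC viability readout (25 uM final).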
DRD3 antagonist: D3 dopamine receptor (human) antagonism; P35462; 360,000 compounds, 2.5% hits; D3R cells, DiscoveRx beta-arrestin luminescence, antagonist mode; hits give low values; max response, negative = inhibition, %; AID 652054; in the data active = max response below about -50%; inconclusive = no clear call, values can overlap the other calls
Target sequence (P35462 whole entry, looked up): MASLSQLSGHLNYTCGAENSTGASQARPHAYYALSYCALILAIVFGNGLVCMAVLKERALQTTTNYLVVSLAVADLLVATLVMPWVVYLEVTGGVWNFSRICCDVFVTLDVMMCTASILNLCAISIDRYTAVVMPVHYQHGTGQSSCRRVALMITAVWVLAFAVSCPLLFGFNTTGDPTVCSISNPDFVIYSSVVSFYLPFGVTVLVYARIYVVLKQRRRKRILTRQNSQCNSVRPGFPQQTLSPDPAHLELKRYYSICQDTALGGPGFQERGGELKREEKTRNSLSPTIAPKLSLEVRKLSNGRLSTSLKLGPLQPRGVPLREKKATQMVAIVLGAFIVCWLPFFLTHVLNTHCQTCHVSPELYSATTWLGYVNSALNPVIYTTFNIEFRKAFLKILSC
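Cells expressing the human receptor were seeded at 1500 cells/well, incubated overnight at 37 degrees C in 5% CO2, then exposed to library compounds with dopamine controls for 90 minutes at 37 degrees C before luminescent detection.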
D3 ag: activates the human D3 dopamine receptor | D3R DiscoveRx beta-arrestin cells, luminescence, 90 min | 410,000 compounds, 0.58% hits | AID 652048 | max activation, % | P35462; in the data active = max activation above about 30%
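Cells at 1500/well, incubated overnight, then treated with pinned compounds (dopamine as control) for 90 min at 37 degrees C. DiscoveRx reagent added for 30 - 60 minutes at room temperature; luminescence read.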
Numbers stand for hits; n = inactive; u = inconclusive; x = no result given; ! = not active in a repeat. Unless noted, calls come from the whole dose curve; as a rule, active = well fitted curve in the direction sought with a large enough effect; inconclusive = small, poorly fitted or top-dose-only effect, or another doubt; inactive = no such curve, though single readings can be large; an effect the other way counts as inactive or inconclusive.

SMILES	HepG2 viability	ATXN viability	TGFb SMAD3 inh	ATXN2 expr inh	DRD3 antagonist	D3 ag
CCOc1ccc(OCC)c(Nc2nc3ccc(C(=O)c4ccccc4)cc3n3cnnc23)c1	n	x	n	x	x	n
COc1cccc(NC(=O)N(CCCN2CCOCC2)C(C)c2cc3ccccc3o2)c1 (stereo unspecified)	n	n	n	n	-70	n
c1ccc(Nc2nc(N3CCCCC3)nc(N3CCNCC3)n2)cc1	11.2µM	n	n	u	u	n
CCOCCCNc1nc(=S)[nH]c2cc(OC)c(OC)cc12	n	n	u	n	n	n
CN(C)CCOc1ccc(-c2c(-c3ccccc3)sc3ccccc23)cc1	n	u	u	20µM	n	n
CCOC(=O)[C@H]1[C@H]2COc3ccc(OC)cc3[C@@H]2N2C(=O)c3cc(OC)c(OC)cc3NC(=O)[C@@]12C	n	n	n	u	-60.5	n
Cc1c(C(=O)NCC2(N3CCOCC3)CCCC2)cnn1-c1nccc(-c2ccccc2F)n1	x	n	x	x	x	x
CC[C@H]1OC(=O)[C@H](C)C(=O)[C@H](C)[C@@H](O[C@@H]2O[C@H](C)C[C@H](N(C)C)[C@H]2O)[C@](C)(OC)C[C@@H](C)C(=O)[C@H](C)[C@H]2N(CCCCn3cnc(-c4cccnc4)c3)C(=O)O[C@]12C	x	x	x	x	x	n
COC(=O)CC1Oc2ccc(F)cc2-n2cc(-c3ccc(Cl)cc3)nc21 (stereo unspecified)	n	n	u	n	x	n
Cc1ccccc1CCNCc1c(C(=O)O)c(C)n(Cc2c(F)cccc2Cl)c1C	n	n	n	n	x	n
Cc1ccc(NC(=O)c2sc3nc(-c4cccs4)ccc3c2N)cc1F	n	x	n	x	x	n
C=C1C(=O)OC2C=C(CO)CCC=C(CO)CC(OC(=O)C(C)C)C12 (stereo unspecified)	n	u	16µM	u	u	n
COc1ccc(C(=O)CCN(C)C)c2ccccc12	n	x	6.31µM	x	x	x
COc1cccc(CNC(=O)c2c(OC)cc(=O)n3c2CCN(C(=O)C2=C(C)OCCO2)CC3)c1	x	n	x	x	x	x
Cc1ccc(C(=O)NCC(c2ccc3c(c2)OCO3)N2CCN(C)CC2)cc1C (stereo unspecified)	n	u	n	n	x	n
COCC(=O)NC1CC2CCCC(C1)N2Cc1ccccc1 (stereo unspecified)	n	n	n	n	-77	n
CCc1ccc(S(=O)(=O)c2nnn3c2nc(Nc2ccc(NC(C)=O)cc2)c2sccc23)cc1	n	x	n	x	x	n
O=S(=O)(Nc1cccnc1)c1ccc(Cl)c(C(F)(F)F)c1	n	n	n	n	-51	n
C=CCNC1=C2C[C@@H](C)C[C@H](OC)[C@H](O)[C@@H](C)/C=C(\C)[C@H](OC(N)=O)[C@@H](OC)/C=C\C=C(/C)C(=O)NC(=CC1=O)C2=O	x	x	x	x	x	n
COc1ccccc1Cn1cc(C(=O)c2ccc(C)cc2)c(=O)c2cc3c(cc21)OCCO3	n	n	n	n	x	n
Cc1ccc(/C=N/NC(=O)c2n[nH]c3c2CCCC3)cc1	n	n	u	n	n	n
N#CCNC(=O)c1ccc(-c2ccnc(Nc3ccc(N4CCOCC4)cc3)n2)cc1	x	x	x	19µM	x	x
O=C(Cn1nnc(-c2ccccc2)n1)N/N=C/c1cc([N+](=O)[O-])c(Cl)cc1Cl	n	n	n	n	n	n
COC(=O)c1c(N)sc(C(=O)NCCc2ccccc2)c1C	n	n	n	3.5µM	n	n
CNC(=O)c1ccc2cc(C3(O)CCn4cncc43)ccc2c1 (stereo unspecified)	x	x	x	n	x	x
SMILES	HepG2 viability	ATXN viability	TGFb SMAD3 inh	ATXN2 expr inh	DRD3 antagonist	D3 ag
COc1cc(-c2cc(C(=O)Nc3ccc(C)c(S(=O)(=O)N4CCOCC4)c3)c3ccccc3n2)cc(OC)c1OC	n	n	n	n	n	33
CC(=O)Nc1ccc(NC(=O)CCc2nc3ccccc3c(=O)[nH]2)cc1	n	n	n	n	n	n
c1cnc2c(c1)ccc1cccnc12	n	u	u	5.6µM!	-76	n
CCOC(=O)c1c(NC(=O)COC(=O)c2ccc(Cl)nc2)sc(C(=O)N(C)C)c1C	n	n	n	n	n	n
CCSc1nnc(C(C)NS(=O)(=O)c2cccc(Cl)c2C)n1C (stereo unspecified)	x	n	x	x	x	x
Cc1cc(=O)n(C(C)C(=O)N2CCCc3ccccc32)c2c1c(C)nn2-c1ccccc1 (stereo unspecified)	n	n	n	n	x	n
Cc1ccc(S(=O)(=O)C2(C(=O)Nc3cccnc3)CC2)cc1	n	n	n	n	-63	n
CCCN1C[C@H](CSC)C[C@@H]2c3cccc4[nH]cc(c34)C[C@H]21	n	n	n	n	n	84.4
CCC(=O)N1CCCc2cc(S(=O)(=O)N3CCC(C(=O)Nc4ccc(F)c(F)c4)CC3)ccc21	n	n	u	u	x	n
CC[C@@]1(O)C(=O)OCc2c1cc1n(c2=O)Cc2cc3cc(O)ccc3nc2-1	x	x	x	0.0385µM	x	x
Cc1nnc(SCC(=O)Nc2cccc(S(=O)(=O)N(C)c3ccccc3)c2)s1	n	n	n	n	n	34
Cc1cccc(C(=O)N2CCC(=O)N([C@H](COCc3cccc(C(F)(F)F)c3)Cc3ccccc3)CC2)c1	x	31.6µM	x	u	n	n
COc1ccc([N+](=O)[O-])cc1NC(=O)C(C)N(C)Cc1ccc(Br)cc1 (stereo unspecified)	n	u	n	n	-64	n
O=C(COc1ccccc1C(=O)Nc1ccccc1F)Nc1ccc(Br)cc1	n	x	n	x	x	x
O=C(COc1ccccc1)NC1CC(=O)N(c2ccc3c(c2)OCCO3)C1 (stereo unspecified)	n	n	n	n	x	n
O=C(NCCC(=O)N1CCN(c2ccccc2O)CC1)c1ccc(Cl)cc1	n	n	n	n	n	n
O=[N+]([O-])c1ccccc1/C=C/CN1CCN(Cc2ccc3c(c2)OCO3)CC1	n	u	n	x	-78.7	n
CS(=O)(=O)c1ccc2nc(NC(=O)c3cccc(NS(=O)(=O)c4ccc(F)c(F)c4)c3)sc2c1	n	n	18µM	n	n	n
Cc1ccc(N2C(=O)CSC23C(=O)N(CC(=O)NCc2ccccc2)c2ccccc23)cc1 (stereo unspecified)	n	n	n	n	x	n
COc1ccccc1C(=O)N1CCC(C(=O)c2ccc(F)cc2)CC1	n	n	n	n	-70.2	n
CCC(C)(C)NC(=O)c1ccc2c(c1)N(CC(=O)NC1CCCC1)C(=O)C(C)(C)O2	n	u	n	n	-62.5	n
CCCOC(=O)c1cccc(NC(=O)CSc2nnc3cc(C)c4ccccc4n23)c1	n	x	n	x	x	n
CN(C)CCOc1ccc2c(c1)C(=O)C(=Cc1ncc([N+](=O)[O-])n1C)C2	n	u	1.4µM	x	n	n
OC(COc1cccc2ccccc12)CN1CCN(c2ccc(Cl)cc2)CC1 (stereo unspecified)	n	u	15.8µM	x	n	n
